# High-throughput results: PubChem BioAssay, National Center for Advancing Translational Sciences (NCATS)
# Shown are actives, neighbours in structure and some others; about 21% of the full set was active somewhere.
# Pf growth 48h = P. falciparum growth inhibition at 48 hours (one generation); actives 5.9% (n = 310,000); P. falciparum luciferase growth in erythrocytes, 48 h; Potency, µM (series often up to 28.7 µM), inactives show at the highest dose activity change, negative = inhibition, usual class: inhibitors; AID 504832; also: potency is read from the fitted curve at half-maximal effect; % is scaled to controls: 0 for no effect and ±100 for the full control effect
#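 Firefly luciferase activity from engineered P. falciparum reports growth; inhibitors lower the luminescent signal. Cultures contained 2% hematocrit erythrocytes at 0.1% final parasitemia.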
# NS1 inh = inhibitors of influenza NS1 protein function | Potency, µM (series often up to 46.1 µM), inactives show at the top dose activity, positive = more growth | actives 0.4% (n = 270,000) | AID 2326; calls by dose curve; also: potency is read from the fitted curve at half-maximal effect; actives are rising curves; nearly all actives have a fitted effect of over 50% in size
#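 Read-out: OD600 growth recovery of NS1-expressing budding yeast. Cells grown overnight at 30C in -URA glucose medium, washed, resuspended and diluted 1:100 in 2% galactose assay medium, pH 6.0. Same strain lacking NS1 served as positive control.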
# Shiga toxin inh = blocks Shiga toxin action in Vero cells. Vero cells, Shiga toxin protein synthesis inhibition reporter. inhibition, % at 38.7 µM. actives 9.2% (n = 290,000); in the data active = inhibition mostly above about 28%, no sharp cut-off; inactive = mostly below about 43%; also: 0% is about no effect
# Pf growth 96h = P. falciparum growth inhibition at 96 hour, primary screen for plastid delayed-death inhibitors. Potency, µM (doses to about 28.7 µM), inactives show at the highest dose activity change, negative = inhibition, hits mostly inhibitors. P. falciparum luciferase reporter growth, 96 h. actives 6.9% (n = 320,000); also: potency is read from the fitted curve at half-maximal effect; % is scaled to controls: 0 for no effect and ±100 for the full control effect
#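 Cell-based qHTS: luciferase-tagged P. falciparum in erythrocytes (2% hematocrit, 0.05% parasitemia final) incubated with compounds for 96 hours, 37 C, 5% CO2; luciferase detection reagent then added and luminescence measured.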
# Cycloheximide cs = affects cycloheximide protein synthesis inhibition readout, counter-screen; cell reporter, cycloheximide protein synthesis inhibition counterscreen; max response, %; actives 12% (n = 300,000); in the data active = max response mostly above about 13%, no sharp cut-off; inactive = mostly below about 14%; also: read at 38.3 µM for the half of the compounds with a filed dose; 0% is about no effect
# Starred values were filed as active, the others as inactive; i = inactive; ? = inconclusive; nt = no result shown; + = active, no number; [ ] = remark or other dose. Unless noted, calls follow the shape of the dose curve; as a rule, active = well fitted inhibition curve with a large enough effect; inconclusive = small, poorly fitted or top-dose-only effect, or another doubt; inactive = no such curve, though single readings can be large or run the other way.
SMILES,Pf growth 48h,NS1 inh,Shiga toxin inh,Pf growth 96h,Cycloheximide cs
Cc1cccc(N2CCN(C(=S)Nc3ccc4nc(N5CCN(C)CC5)cc(C)c4c3)CC2C)c1 (stereo unspecified),?,-0.7%,-25.4,9.28µM*,-4.4
COc1cc(C)ccc1OCCOCCOc1cccc2ccc(C)nc12,-11.1%,0.9%,6.8,8.6%,-5.2
CC1CCc2nn(CC(=O)Nc3c(F)cc(F)cc3Br)cc2C1 (stereo unspecified),nt,-2.3%,-7.2,?,-4.4
CC(C)[C@H](NC(=O)OC(C)(C)C)c1nnc(S(=O)(=O)Cc2c(F)cccc2Cl)o1,-3.3%,-177.1%,41.7,nt,34.4*
Cc1ccc(NC(=O)CN(C)C(=O)C(C)OC(=O)c2ccccc2NCCO)cc1 (stereo unspecified),-25.7%,nt,nt,3.3%,nt
CCc1nnc(NC(=O)C2CCCN(S(=O)(=O)c3ccc(OC)cc3)C2)s1 (stereo unspecified),33.8%,0.3%,72.3*,34.2%,37.6*
CN(C)C(=O)c1cc(C(=O)Cc2ccccc2)c[nH]1,-1.4%[0.00184 µM],-2.6%,9.5,31.9%,8.2
CS(=O)(=O)c1ccc(Cl)c(NC(=O)COC(=O)c2ccc(-n3cnnn3)cc2)c1,-3.1%,nt,nt,?,nt
O=C(c1cc(Sc2ccc(Cl)cc2)nc2ccccc12)N1CCN(c2ccccn2)CC1,11.7µM*,nt,13.8,56.6%,-4.1
COc1ccc(/C(C)=N/OCC(=O)N2CC3(C)CC2CC(C)(C)C3)cc1 (stereo unspecified),-15.6%,-7.9%,-1.6,?,-5.1
CC(Sc1nnc(-c2cccnc2)o1)C(=O)NC1CCCCC1 (stereo unspecified),-20.3%,nt,nt,-28.2%,nt
Cn1ccsc1=NC(=O)c1ccc(CS(C)(=O)=O)cc1,64.2%,-3.8%,38.7*,50.2%,12.2
O=C(Nc1cc(C(F)(F)F)ccc1N1CCCCC1)c1cccc([N+](=O)[O-])c1,14.7µM*,-1.8%,-15.5,?,-3.5
COc1ccnc(Oc2ccc(Cl)cc2)c1C#N,i,nt,51.1,71.4%,15.5
Cn1c(CN2CCOCC2)nc2cc(NC(=O)c3ccccc3Cl)ccc21,-15.6%,9.9%,-3.5,0.1%,-2.8
O=C(CN1CCOCC1)N1CCCc2ccccc21,12.3%,1.8%,16.5,?,6.3
CCOCCCNC(=O)C1CC(=O)N(C2CCCC2)C1 (stereo unspecified),14.2%,0.9%,-1.0,11.7µM*,-2.2
COC(=O)c1sccc1-n1cccc1C(=O)C(=O)N1CCOCC1,22.6%,-2.8%,-8.0,18.0%,8.6
CCN(CC)C(=O)CSc1nc(N)c(C(=O)Nc2ccc(OC)cc2)s1,13.2%,5.9%,-7.0,0.4%,12.3
Cc1ccccc1N=Nc1c(C)[nH]n(-c2ccccc2)c1=O,-1.0%,5.2%,8.3,38.3%,-4.0
Cc1cc(NC(=O)c2cc(C3CC3)on2)n(-c2ccccc2)n1,13.2%,-21.8%,12.1,2.62µM*,-1.1
COc1ccc(NC(=O)Cc2nnc(SCC(=O)Nc3cc(C)ccc3OC)n2C)cc1,-15.1%,-6.6%,11.1,7.8%,-2.6
CC(=O)CCc1ccc(OC(=O)c2cccnc2)cc1,?,3.4%,-6.7,-11.0%,2.3
COc1ccc(S(=O)(=O)N2CCN3CCCC3C2)cc1 (stereo unspecified),-15.0%,2.2%,9.7,209.1%,-2.2
COc1cc(/C=N/NC(=O)c2ccc(O)cc2)ccc1OCC(=O)Nc1cccc([N+](=O)[O-])c1,22.5%,-3.7%,11.0,10.4µM*,6.9
SMILES,Pf growth 48h,NS1 inh,Shiga toxin inh,Pf growth 96h,Cycloheximide cs
CCC(=O)Nc1cc(Cl)ccc1N1CCN(C(=O)CC)CC1,?,1.9%,-4.8,16.7%,-2.1
CC(=O)c1ccc(N2CCN(S(=O)(=O)c3ccc4c(c3)CC(C)N4C(=O)C3CC3)CC2)cc1 (stereo unspecified),7.38µM*,-4.0%,-4.0,?,-1.3
O=C(O)C1CSC(c2coc3ccccc3c2=O)N1 (stereo unspecified),-8.3%,-33.5%,12.6,?,13.9*
Cc1ccc(NC(=O)c2cc(-c3ccccc3)n[nH]2)cc1,76.7%,-11.2%,48.9*,4.9%,39.5*
NC(=O)C1CCCN1C(=O)C(Cc1cnc[nH]1)NC(=O)C1CCC(=O)N1 (stereo unspecified),nt,nt,11.2,nt,-2.2
Cc1ccc2c(C)c(C(=O)Nc3cccnc3)oc2c1,50.2%,-6.3%,-5.2,nt,20.0
N#CC1=C(S)N(c2ccccc2)C(c2ccc(-c3ccccc3Cl)o2)NC1=O (stereo unspecified),0.3%,3.3%,-7.6,-11.1%,-2.6
Cc1ccc(O)c(-c2cc3ccccc3[nH]2)c1,?,-30.9%,33.3*,64.4%,28.0*
C/C(=C/Cc1c(O)cc2oc(C)cc(=O)c2c1O)COC1OC(CO)C(O)C(O)C1O (stereo unspecified),11.9%,-16.6%,-16.0,14.8%,-4.7
COc1ccc2nc(NC(=O)C3CCCO3)sc2c1 (stereo unspecified),340.8%,0.3%,100.6*,?,65.1*
CCOc1cccc2cc(C(=O)NCc3ccc(Cl)cc3)c(=N)oc12,?,18.5%,39.4,-14.0%,5.0
Cc1ccc(C2Nc3ccccc3C(=O)N2Cc2ccco2)cc1 (stereo unspecified),?,-40.8%,-4.4,14.7µM*,15.8
O=C(CN(Cc1ccc(F)cc1)C(=O)CCC(=O)Nc1nccs1)NCC1CCCO1 (stereo unspecified),25.1%,3.9%,11.3,?,-5.3
COC(=O)c1ccc(C2OCC(C)(C)CO2)cc1,249.6%,nt,149.8*,?,48.9*
CCCOC(=O)c1c(NC(=O)CCCn2nc([N+](=O)[O-])c(Cl)c2C)sc(C(=O)OC)c1C,7.1%,12.2%,-14.4,0.0%,-3.0
C/C(=C\C(=O)c1ccccc1)NNc1nc2ccccc2s1,25.3%,27.2%,110.2*,21.5%,43.5*
COc1ccccc1OCCSc1nc2ccccc2n1CC(N)=O,37.8%,-1.7%,-13.2,18.3%,-2.7
CCOC(=O)C(=O)N(CC)C1CCS(=O)(=O)C1 (stereo unspecified),54.2%,-1.9%,10.2,44.7%,8.9*
Cc1cccc(COc2ccccc2C(=O)OCC(=O)N(C)c2c(N)n(Cc3ccccc3)c(=O)[nH]c2=O)c1,?,-7.9%,10.5,?,6.1
CCOC(=O)c1ccc(NC(=O)CSc2ccc(-c3cccnc3)nn2)cc1,-20.8%,nt,53.9,-21.4%,16.4*
Cc1cccc(C(=O)NNC(=O)c2ccc(NC(=O)C(C)(C)C)cc2)c1,34.0%,-23.2%,39.1*,-31.8%,30.4*
CCOC(=O)CNC(=O)N1CCCC(CNS(=O)(=O)c2cccs2)C1 (stereo unspecified),9.3%,5.1%,10.0,10.4µM*,2.1
Cc1ccc(Nc2nc(N)c([N+](=O)[O-])c(NCc3ccccc3)n2)cc1,?,-0.9%,25.1,?,-1.5
CCOC(=O)c1sc2nc3c(SCC(=O)O)cc(C(=O)c4cc(F)ccc4O)cn3c(=O)c2c1C,-4.0%,14.8%,10.5,31.3%,-5.1
COc1ccc(CCNS(=O)(=O)c2ccc(Br)cc2)cc1OC,8.6%,6.5%,nt,?,1.4
COc1nc(Nc2ccc([N+](=O)[O-])cc2)nc(NC2CCCCC2)n1,-19.0%,nt,77.9*,1.2%,42.9*
C=CCc1ccccc1OCC(O)CN1CCN(c2ccc(OC)cc2)CC1 (stereo unspecified),1.5%,-9.7%,-17.8,6.57µM*,3.5
